The full list was thinned out, with hits kept by preference.
Tg IFNy HTS: T. gondii growth inhibition under IFN-gamma; hit rate 3.8% among 69,000; activity change, negative = inhibition, % (concentration not given with the values); AID 1259416; Toxoplasma gondii growth in IFN-gamma-treated host cells; active compounds read low; in the data active means activity change below about -70%, passing the limit was not always enough;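 further: host cells are HeLa cells infected with Toxoplasma gondii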
* hit, by the source's call; i = inactive; ! = repeats disagree.

SMILES | Tg IFNy HTS
CCOC(=O)c1cc(C(=O)OC)c(C)nc1N1CCCN(Cc2ccc(F)cc2)CC1 | -76.7*
Cc1cccc(/C=N/Nc2cc(N3CCOCC3)nc(OCCc3ccccn3)n2)c1 | -73.8*
CCOC(=O)c1[nH]ncc1CN1CCCN(c2cccc(OC)c2)CC1 | 51.3
C=CCc1cc(CN2CCCN(C(=O)c3ccco3)CC2)ccc1O | 1.3
CCC1=N[C@]2(CC[C@@H]3CN(c4ncc(F)cn4)C[C@H]32)C(=O)N1CC1CC1 | 8.0
COc1cc(Cl)c(C)cc1NC(=O)Cn1ncc2c(N3CCN(c4ccccn4)CC3)ncnc21 | 103.5
C/C=C/c1ccc(C2[C@H]3CNC[C@@H]2N3C(=O)Nc2ccccc2Cl)cc1 (stereo not given in full) | 44.5
O=C(NCCN1CCc2ccccc21)C1CC2(CCNCC2)CN1 (stereo not given) | -3.0
O=C(O)CCSCCc1ccncc1 | -0.6
Nc1[nH]c(=O)ncc1F | -79.1*!
CN(C)S(=O)(=O)N1CCC2(CC1)CN(c1ncccn1)Cc1ccccc12 | -32.8
Cc1ccc(S(=O)(=O)Nc2ccc3c(c2)C(=O)N([C@H](C)CO)C[C@@H](C)[C@H](CN(C)Cc2ccc(C(F)(F)F)cc2)O3)cc1 | -20.0
CNC(=O)Cn1cc(-c2ccc(F)cc2Cl)cn1 | -38.6
CCN1c2cc(C)ccc2-n2cccc2C12CCN(C(=O)Nc1ccccc1C(F)(F)F)CC2 | 108.2
CCNC(=O)c1nc(Nc2ccc(C)cc2)c2ccccc2n1 | -26.3
COCCn1nnnc1C(c1cccs1)N1CCN(c2cc(C)ccc2C)CC1 (stereo not given) | -95.0*
COc1ncc(C(=O)NC(Cc2ccccc2)c2ccc3c(c2)OCCO3)cn1 (stereo not given) | 67.0
CCCCCCCC(=O)Nc1nnc(Sc2ccnc3cc(Cl)ccc23)s1 | -94.4*
Cc1nn(-c2ccc(F)cc2)c(C)c1CNCC1(c2cccc(F)c2)CCOCC1 | 5.7
Cc1nn(Cc2nc(-c3ccc(NC(=O)c4ccc(N(C)C)cc4)cc3)oc2C)c(C)c1C | 37.4
COc1cccc(CN2C[C@@H]3CCN(C(=O)C4CCC4)CC[C@H]3S2(=O)=O)c1 | -90.7*
CCC1=C[C@@H]2CN(C1)Cc1c([nH]c3ccccc13)[C@@](C(=O)OC)(c1cc3c(cc1OC)N(C)[C@H]1[C@@](O)(C(=O)OC)[C@H](OC(C)=O)[C@]4(CC)C=CCN5CC[C@]31[C@@H]54)C2 | -73.6*
CC1=C(C(=O)N2CCc3ccccc3C2)C(c2c(C)noc2C)NC(=O)N1 (stereo not given) | 1.0
COc1ccc(-c2ccccc2OC(C)C(N)=O)cn1 (stereo not given) | 2.3
OCCOc1ccccc1CN1CCN(c2ncnc3ccccc23)CC1 | -6.5
SMILES | Tg IFNy HTS
CC(C)n1c2ccccc2c2c1cc(C(=O)N1CCCCO1)n2C | -29.1
Fc1cc(F)cc(-c2nc(-c3ccccn3)ncc2-c2nnnn2-c2ccccc2)c1 | 2.6
COC[C@H]1CCC[C@]12CN(S(=O)(=O)c1cccs1)CCO2 | 6.7
CC(C)CCN1C2(CCN(C(=O)c3ccno3)C2)c2ccccc2S1(=O)=O (stereo not given) | 10.3
COCc1cnc2n1CCN(Cc1ccsc1)C2C (stereo not given) | -22.3
Cc1noc(C)c1NC(=O)Nc1ccc2c(c1)C(=O)N([C@@H](C)CO)C[C@H](C)[C@@H](CN(C)S(=O)(=O)c1cccs1)OCCCC[C@@H](C)O2 | 336.5
COC(=O)CN1C(=O)NC(C)(C)C1=O | -2.4
CCCCN(C)C(=O)Cn1c(=O)c(S(=O)(=O)c2ccccc2)cc2cc(C)ccc21 | -16.5
C/C=C/c1ccc(C2[C@@H]3CN(C(=O)Nc4ccccc4F)C[C@H]2N3)cc1 (stereo not given in full) | -33.4
Cc1ccc(-c2nc(CCNC(=O)C(=O)Nc3cc(C)cc(C)c3)cs2)cc1 | 2.0
Cc1cc(C)c2c(CC(=O)N3CCOC(C(F)(F)F)C3)coc2c1C (stereo not given) | -3.9
Cc1ccc(CN2CCC3(CCC3NS(=O)(=O)c3ccccc3)CC2)s1 (stereo not given) | -16.1
COC(=O)c1cc2n(n1)CCCN(C(=O)CCOc1ccccc1)C2 | 42.2
COC(=O)[C@@]1(C)CCC[C@]2(C)c3ccc(O)c(C(C)C)c3CCC12 (stereo not given in full) | -76.4*
CC1CCCCN1C(=O)Cn1c(=O)n(C)c2ncccc21 (stereo not given) | -0.9
O=C(c1ccoc1)N1CCn2cc(CNc3ccccn3)nc2C1 | 0.2
CC(=O)Nc1ccc(C(=O)N(c2ccc(C)c(C)c2)C2(C(=O)NCc3ccccc3)CCN(C(C)=O)CC2)cc1 | -6.6
COCCN(C)C(=O)c1c2c(NCc3cccnc3)ncnc2n2ccccc12 | -19.4
O=C1CCc2cc(S(=O)(=O)Nc3cccc4c3CCCC4)cc3c2N1CC3 | -113.7*
S=C(Nc1ccccc1Cl)SCCSC(=S)Nc1ccccc1Cl | -13.2
CC(C)NCC(O)COc1cccc2ccccc12 (stereo not given) | -5.1
O=C(c1ccc(F)cc1)N1CCc2c([nH]c3ccccc23)C1c1cccnc1 (stereo not given) | -47.0
Cc1oc(-c2ccc(C(=O)NCCC(C)C)cc2)nc1CN1CCc2ccccc21 | 64.3
Cn1cc(C2=C(c3cn(CCCSC(=N)N)c4ccccc34)C(=O)NC2=O)c2ccccc21 | -77.0*
Cc1nc(-c2cn(C(C)C)c3ncccc23)sc1C(=O)N1CCCCC1C (stereo not given) | -105.7*
